{"source": "PubChem BioAssay AID504842", "about": "(National Center for Advancing Translational Sciences (NCATS), 2011)", "note": "Among all 330,000 compounds or so, about 100 (0.03%) were called active. Inconclusive results (about 1%) are left out. The sample as a whole holds a higher share of actives than the screen did. Unmarked numbers belong to inactive results. Calls come from the whole dose curve; as a rule, active = well fitted inhibition curve with a large enough effect; inconclusive = small, poorly fitted or top-dose-only effect; inactive = flat fitted curve, though single readings scatter. % is set by controls: 0 for no effect and ±100 for the full control effect; potency is the fitted concentration of half-maximal effect."}
{"test_system": "Chaperonin Mm-Cpn (Methanococcus maripaludis)", "test": "Inhibitors of TCP-1 ring complex (TRiC) of Methanococcus maripaludis (MmCpn): qHTS; note: nearly all actives have a fitted effect of over 80% in size;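 for Potency: enzyme at 25 nM with ATP substrate at 10 µM during the reaction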", "settings": "purified Mm-Cpn ATPase, ADP Transcreener TR-FRET; series mostly up to 76.9 µM; activity, negative = inhibition: at the top concentration", "source_text": "The eukaryotic chaperonin TRiC (for TCP-1 ring complex) is an essential and conserved chaperone required for the folding and activation of 10-15% of the proteins encoded by the human genome. […] The TRiC complex consist of two stacked 7-9 membered rings, each containing a central cavity. Substrates are folded within the cavity in an ATP-dependent manner. TRiC is a complex of eight different, essential proteins. As each of the genes encoding the eight subunits is essential for cell viability and no protocol has been developed to over-express this enzyme to high levels. That is why several groups studying the TRiC chaperonin have turned to the archaeal homolog of TRiC, Methanococcus maripaludis (Mm-CPN), and have used this enzyme as a model system for the study of the type II chaperonin family. Small molecule inhibitors of the Mm-CPN enzyme would be extremely useful to study the mechanism of chaperonin activity. Importantly, TRiC and Mm-CPN both require ATP hydrolysis for function. Furthermore, the ATP binding sites are highly conserved among these type II chaperonins. This provides us with an easy, well tested and straightforward assay to identify inhibitors of chaperonin activity. The Mm-CPN assay was developed in 1536-well plate format using the HTRF Transcreener ADP assay kit (Cisbio, Bedford, MA). This assay applied the time resolved fluorescence resonance energy transfer (TR-FRET) principle. ATP in the presence of Mm-CPN is converted to ADP + Pi. An antibody labeled with Eu3+-Cryptate specific and bound to ADP labeled with […] (d2) competes with the unlabeled ADP generated by Mm-CPN. The resulting TR-FRET signal is inversely proportional to the concentration of ADP in the sample. In this assay a reduction in TR-FRET signal is observed with ATP turnover. NIH Chemical Genomics Center [NCGC] NIH Molecular Libraries Probe Centers Network [MLPCN] MLPCN Grant: DA030554-01A1 Assay Submitter (PI): Judith Frydman, Stanford University\nPurified Mm-CPN was supplied by the laboratory of Dr. Judith Frydman. Protein samples were stored at -80C as single use aliquots. Protein was thawed in ambient temperature water bath and placed on ice once thawed. Buffer was prepared fresh day of screen. The buffer composition below was used to prepare the working solution of the Mm-CPN protein and ATP substrate. The buffer is comprised of 30 mM TRIS pH 7.4, 100mM KCl, 5mM MgCl2, and 1mM DTT. A final concentration of 25nM Mm-CPN and 10uM ATP per well were used in the screen. Instructions according to the manufacturer were followed for the ADP Transcreener kit. Used 1536 well Greiner white, medium binding (MB), solid bottom plates. Plates were read on the PerkinElmer EnVision plate reader using Excitation = 320 nm and Emission = […], 665 nm. Protocol- 1.Dispense 1.5ul per well of working [Mm-CPN] = 50nM (or 75 ng / well) 2.Spin plate at 1000 rpm for 30 seconds 3.23nl of compound transferred per well 4.Incubate at 37degC for 10 minutes 5.Dispense 1.5ul per well of working [ATP] = 20uM 6.Incubate at 37degC for 30 minutes 7.Dispense 3ul per well of Anti-ADP Cryptate / ADP-d2 mix (prepared as instructed by Cisbio) 8.Incubate at ambient for 30 minutes 9.Read using EnVision"}
{"smiles": "O=S(=O)(Nc1ccc(Oc2ncccn2)c(Cl)c1)c1ccc(F)cc1", "activity, negative = inhibition": "-0.624%"}
{"smiles": "CCOc1ccc(NC(=O)CN(C)C(=O)c2cccc(S(=O)(=O)N3CCCC3)c2)cc1OCC", "activity, negative = inhibition": "2%"}
{"smiles": "CC(=O)Nc1cccc2c1[n+]([O-])c(C)c(C)[n+]2[O-]", "activity, negative = inhibition": "0.959%"}
{"smiles": "O=C1OC2(CCCCC2)CC2=C1C1O[C@](c3ccsc3)(Cc3ccccc31)O2", "activity, negative = inhibition": "-2.46% [at 15.4 µM]"}
{"smiles": "Cc1cccc(N2CCN(S(=O)(=O)c3ccc4[nH]c(=O)c(=O)[nH]c4c3)CC2C)c1", "note": "(centres undefined)", "activity, negative = inhibition": "-2.27%"}
{"smiles": "CCCCc1ccc(NC(=O)CN2C(=O)NC(Cc3ccccc3)C2=O)cc1", "note": "(centres undefined)", "activity, negative = inhibition": "-0.0707%"}
{"smiles": "CCOc1ccccc1NS(=O)(=O)c1cc2c3c(c1)C(C)C(=O)N3CCC2", "note": "(centres undefined)", "activity, negative = inhibition": "-0.707%"}
{"smiles": "CSc1nc(-c2ccco2)nn1C(=O)c1ccccc1Cl", "activity, negative = inhibition": "2.44%"}
{"smiles": "CCc1ccc(Nc2nnc(SCC(=O)c3ccc4c(c3)NC(=O)CO4)s2)cc1", "activity, negative = inhibition": "-6.83%"}
{"smiles": "COc1cccc(-n2c(N)cc(=O)nc2SCC(=O)Nc2cc(C)on2)c1", "activity, negative = inhibition": "0.0443%"}
{"smiles": "O=C(COC(=O)Cn1[nH]c(=O)c2ccccc2c1=O)Nc1ncc(Cl)cc1Cl", "activity, negative = inhibition": "0.0983%"}
{"smiles": "CC(C)C(NC(=O)c1c(F)cccc1F)C(=O)NCc1ccncc1", "note": "(centres undefined)", "activity, negative = inhibition": "-4.23%"}
{"smiles": "CSCCC(NC(=O)c1ccccc1)C(=O)N1CCN(Cc2ccc(Cl)cc2)CC1", "note": "(centres undefined)", "activity, negative = inhibition": "0.977%"}
{"smiles": "CSc1nc2ccccc2cc1/C=C(\\C#N)c1ccc(Cl)cc1Cl", "activity, negative = inhibition": "2.17%"}
{"smiles": "Cn1c(=O)n(C)c2cc(CNc3ccc(N4CCOCC4)c(C(=O)O)c3)ccc21", "activity, negative = inhibition": "-1.23%"}
{"smiles": "CC1CCCCC1NC(=O)CSc1nnc(-c2ccncc2)n1CCCN(C)C", "note": "(centres undefined)", "activity, negative = inhibition": "-2.75%"}
{"smiles": "COc1ccc(-n2c(C)nn(CC3CC3)c2=O)cc1", "activity, negative = inhibition": "-3.12%"}
{"smiles": "Cc1ccc(S(=O)(=O)N(Cc2cccc([N+](=O)[O-])c2)C(=O)N2CCN(C)CC2)cc1", "activity, negative = inhibition": "1.85%"}
{"smiles": "O=C(CSc1nnc(CN2CCCC2)n1-c1ccc(F)cc1)c1ccc2c(c1)OCO2", "activity, negative = inhibition": "-11%"}
{"smiles": "CCOC(=O)c1sc(NC(=O)CSc2nc3c(c(=O)n2-c2ccccc2)SCC3)c(C(=O)OCC)c1C", "activity, negative = inhibition": "-1.33%"}
{"smiles": "CC(C)CNC(=O)C(=O)Nc1ccc(N(C)C)cc1", "activity, negative = inhibition": "-10.1%"}
{"smiles": "c1csc(-c2nnc(COc3ccc4c(c3)OCO4)o2)c1", "activity, negative = inhibition": "0.221%"}
{"smiles": "FC(F)(F)c1ccc(CN2C[C@@H]3C(c4ccccc4)C4(c5ccccc5)CC3(C4)[C@H]2c2ccccc2)cc1", "note": "(some centres undefined)", "activity, negative = inhibition": "-1.8%"}
{"smiles": "CCOC(=O)c1ccccc1NC(=O)COC(=O)C(Cc1c[nH]c2ccccc12)NC(C)=O", "note": "(centres undefined)", "activity, negative = inhibition": "-1.13%"}
{"smiles": "CCCOC1CCCN(C(=O)c2cc(COc3cncc(Cl)c3)on2)C1", "note": "(centres undefined)", "activity, negative = inhibition": "0.635%"}
{"smiles": "CCOc1ccccc1N1CCN(C(=O)c2ccc3[nH]c(C)c(C)c3c2)CC1", "activity, negative = inhibition": "0.339%"}
{"smiles": "CCOC(=O)Cc1csc(SCc2cc(=O)oc3cc(O)ccc23)n1", "activity, negative = inhibition": "0.962%"}
{"smiles": "O=C(CCC(=O)Nc1ccccc1)N/N=C/c1ccccc1F", "activity, negative = inhibition": "0.276%"}
{"smiles": "Cn1c2cc(B(O)O)sc2c2cnn(Cc3ccccc3F)c(=O)c21", "activity, negative = inhibition": "-0.659%"}
{"smiles": "CCOC(=O)c1c(CNCc2ccccc2F)c2sc(C)cc2n1C", "activity, negative = inhibition": "0.937%"}
{"smiles": "CC(=O)N(C)c1ccc(NC(=O)C(F)(F)F)cc1", "activity, negative = inhibition": "0.394%"}
{"smiles": "O=C(Cn1nc([N+](=O)[O-])nc1Br)NC1CCCCC1", "activity, negative = inhibition": "2.19%"}
{"smiles": "Cc1ccc(-c2nc(-c3cccnc3)sc2CC(=O)Nc2ccc(C)c(Cl)c2)cc1", "Potency": "28.2 µM (active)"}
{"smiles": "CCn1cc(C(=O)NCc2ccc(OC)cc2OC)c(=O)c2ccc(C)nc21", "activity, negative = inhibition": "0.0766%"}
{"smiles": "CCOc1ccc(NC(=O)CN(C)C(=O)CSc2ccccc2)cc1OCC", "activity, negative = inhibition": "-1.05%"}
{"smiles": "O=C(CCl)Nc1ccc(Sc2ccc(NC(=O)CCl)cc2)cc1", "activity, negative = inhibition": "-5.44%"}
{"smiles": "Cc1cc(S(=O)(=O)NCc2ccccn2)c(Cl)cc1Cl", "activity, negative = inhibition": "-1.27%"}
{"smiles": "CSCC[C@H](NC(=O)CCCn1nnc2ccccc2c1=O)C(=O)O", "activity, negative = inhibition": "-0.098%"}
{"smiles": "Cc1ccc(NS(=O)(=O)c2ccc3c(c2)CC(=O)N3)cc1Cl", "activity, negative = inhibition": "-0.241%"}
{"smiles": "CCc1ccc(Nc2n[n+](-c3ccccc3)c(-c3cccc(Cl)c3Cl)s2)cc1", "Potency": "56.2 µM (active)"}
{"smiles": "Cc1cc(Cl)ccc1NNC(=O)c1snnc1C", "activity, negative = inhibition": "5.25%"}
{"smiles": "Cc1nn(-c2ccccc2)nc1C(=O)OCC(=O)N1CCCCC1C", "note": "(centres undefined)", "activity, negative = inhibition": "-2.18%"}
{"smiles": "Cn1c(N)c(C(=O)COC(=O)c2cccc(S(=O)(=O)N3CCOCC3)c2)c(=O)n(C)c1=O", "activity, negative = inhibition": "-2.55%"}
{"smiles": "CCCN1CCn2c3c(c4cc(Br)ccc42)CCCC31", "note": "(centres undefined)", "activity, negative = inhibition": "2.19%"}
{"smiles": "CC(C)OC(=O)C(C#N)c1nc2ccccc2nc1N1CCN(Cc2ccc3c(c2)OCO3)CC1", "note": "(centres undefined)", "activity, negative = inhibition": "-0.332%"}
{"smiles": "CCOC(=O)CN1C(=O)N[C@@H](c2ccc(Br)cc2)C(C(C)=O)=C1C", "activity, negative = inhibition": "0.237%"}
{"smiles": "CC(=O)Nc1cccc(C(=O)OCC(=O)NCc2cc(C)c(O)c(C)c2)c1", "activity, negative = inhibition": "0.893%"}
{"smiles": "O=C(CN1CCCSc2ccccc21)N1CCN(S(=O)(=O)c2ccccc2)CC1", "activity, negative = inhibition": "-5.83%"}
{"smiles": "C/C=N/N(c1ccccc1)c1ccccc1", "activity, negative = inhibition": "-0.868%"}
{"smiles": "CCCSC1=C(C#N)C(c2ccccc2C)C(C(=O)OC)C(=O)N1", "note": "(centres undefined)", "activity, negative = inhibition": "0.631%"}
{"smiles": "CCOCc1c(C(=O)N2CCN(Cc3ccc(Br)s3)CC2)oc2ccccc12", "activity, negative = inhibition": "0.351%"}
{"smiles": "CCCCN(CCCC)CCC(O)c1cc2c(Cl)cc(Cl)cc2c2cc(C(F)(F)F)ccc12", "note": "(centres undefined)", "activity, negative = inhibition": "-0.59%"}
{"smiles": "Cc1cc(=O)oc2cc(OCC(=O)Nc3nnc(C4CC4)s3)ccc12", "activity, negative = inhibition": "-0.34%"}
{"smiles": "Cc1cc(NC(=O)/C=C/C(=O)N(c2ccccc2C)C(C(=O)NC2CCCC2)c2ccc(F)cc2)no1", "note": "(centres undefined)", "activity, negative = inhibition": "0.316%"}
